Experimental data as given in PubChem BioAssay.
Activity calls are given as the source filed them.

Tests used:
[1] = binders of probe aFSTL3 on microarray, primary screen, stem cell growth factor project, biochemical, small-molecule microarray, fluorescence 635/667 (AID 1064); details: higher = more signal;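 note: measures binding of the biotinylated anti-FSTL3 antibody to printed compounds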
[2] = binders from COS7 lysate, DM2A8 probe, primary screen, torsin A project, cell lysate, small-molecule microarray, fluorescence 635/667 (AID 1065); details: higher = more signal, COS7 lysate expressing mutant human TOR1A
[3] = binders of probe aFGF2 on microarray, primary screen, stem cell growth factor project, biochemical, small-molecule microarray, fluorescence 635/667 (AID 1067); details: higher = more signal;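 note: measures binding of biotinylated aFGF2 protein to printed compounds on slides; z-score merges feature fluorescence and signal-to-noise across triplicate slides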
[4] = binders of probe aFGF10 on microarray, primary screen, stem cell growth factor project, biochemical, small-molecule microarray, fluorescence 635/667 (AID 1071); details: higher = more signal;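 note: score merges 667 nm spot intensity and signal to noise from triplicate slides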
[5] = biological target: Neurogenic locus notch homolog protein 2 (Homo sapiens) (UniProt Q04721); test: Notch2 binders on small-molecule microarrays, primary screen, biochemical, small-molecule microarray, 635 nm fluorescence, stem cell growth factors (AID 1073); details: Notch2 binding, higher = more signal
[6] = biological target: Pro-neuregulin-1, membrane-bound isoform (Homo sapiens) (UniProt Q02297); test: NRG1 binders on small-molecule microarrays, primary screen, psychiatric disease protein project, biochemical, small-molecule microarray, fluorescence 635/667 (AID 1075); details: NRG1 binding, 635 nm fluorescence, higher = more signal;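 note: score combines 667 nm spot fluorescence with signal to noise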
Pro-neuregulin-1, membrane-bound isoform (Homo sapiens), sequence (Q02297 whole entry, looked up, the tested form may be a part, canonical isoform): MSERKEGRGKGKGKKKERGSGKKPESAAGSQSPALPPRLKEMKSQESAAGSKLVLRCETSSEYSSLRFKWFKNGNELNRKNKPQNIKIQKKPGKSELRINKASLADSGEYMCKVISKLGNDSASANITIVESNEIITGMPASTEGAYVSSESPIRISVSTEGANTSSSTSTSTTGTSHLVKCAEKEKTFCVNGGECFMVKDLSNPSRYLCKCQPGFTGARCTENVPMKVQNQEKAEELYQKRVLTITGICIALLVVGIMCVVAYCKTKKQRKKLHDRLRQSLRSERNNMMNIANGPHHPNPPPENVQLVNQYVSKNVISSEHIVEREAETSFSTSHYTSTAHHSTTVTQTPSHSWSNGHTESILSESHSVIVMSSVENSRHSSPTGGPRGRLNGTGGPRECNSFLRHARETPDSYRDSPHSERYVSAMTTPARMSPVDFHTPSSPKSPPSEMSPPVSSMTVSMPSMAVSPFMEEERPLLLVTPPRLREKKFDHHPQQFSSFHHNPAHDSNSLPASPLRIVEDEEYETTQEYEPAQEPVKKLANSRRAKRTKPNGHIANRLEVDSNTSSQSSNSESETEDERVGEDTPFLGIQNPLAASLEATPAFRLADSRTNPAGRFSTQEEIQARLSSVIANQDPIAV

[7] = tested on: Neuregulin-1 EGF-like domain; test: binders of neuregulin-1 EGF-like domain, primary screen, biochemical, small-molecule microarray, 635 nm fluorescence (AID 1081); details: small-molecule microarray binding, higher = more signal;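 note: binding of the protein to compounds printed on small-molecule microarray slides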
[8] = FRG1 promoter luciferase signal modulators, primary screen, FRG1 inhibition for FSHD, cell-based, C2C12 myotubes, firefly/Renilla luciferase, luminescence (AID 1084); details: higher = more signal, called active from +8 up or from −8 down
[9] = binders of probe aFST on microarray, primary screen, stem cell growth factor project, biochemical, small-molecule microarray, fluorescence 635/667 (AID 1086); details: higher = more signal;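 note: score merges 667 nm fluorescence with signal-to-noise of each printed compound spot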
[10] = binders of probe aHhip on microarray, primary screen, stem cell growth factor project, biochemical, small-molecule microarray, fluorescence 635/667 (AID 1087); details: higher = more signal;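 note: score merges spot fluorescence at 667nm with spot signal to noise ratio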
[11] = tested on: PRMT1 (protein arginine N-methyltransferase 1); test: PRMT1 binders on small-molecule microarrays, primary screen, biochemical, small-molecule microarray, 635 nm fluorescence (AID 1088); details: small-molecule microarray binding, higher = more signal;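 note: binding of Prmt1 protein to compounds spotted on small-molecule microarray slides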
[12] = yeast growth modulation, basal conditions, primary screen, YJM789 clinical isolate, OD600, 24 h (AID 1089);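 note: growth of clinical yeast isolate S. cerevisiae YJM 789 seeded 1000 cells per well; test concentration not given here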; details: S. cerevisiae YJM789 growth, higher = more signal, called active from +8 up or from −8 down
[13] = fission yeast growth modulation, primary screen, strain 972, OD600, 24 h, no modulator (AID 1090);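 note: basal condition with compound alone and no growth modifier present; test concentration not given here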; details: S. pombe 972 growth, higher = more signal, called active from +8 up or from −8 down
[14] = S. cerevisiae growth modulation with rapamycin, primary screen, strain BY4716, OD600, 96 h (AID 1091); details: higher = more signal, called active from +8 up or from −8 down; note: test concentration not given here
[15] = biological target: Torsin-1A-interacting protein 2 (Homo sapiens) (UniProt Q8NFQ8); test: LULL1 binders on small-molecule microarray, primary screen, cell lysate, human LULL1 lysate, 635/667 nm fluorescence (AID 1092); details: hLULL1 lysate binding, 635 nm fluorescence, higher = more signal;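 note: probe is lysate of COS7 cells overexpressing human LULL1; score merges per-feature 667 nm fluorescence with signal-to-noise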
Torsin-1A-interacting protein 2 (Homo sapiens), sequence (Q8NFQ8 whole entry, looked up): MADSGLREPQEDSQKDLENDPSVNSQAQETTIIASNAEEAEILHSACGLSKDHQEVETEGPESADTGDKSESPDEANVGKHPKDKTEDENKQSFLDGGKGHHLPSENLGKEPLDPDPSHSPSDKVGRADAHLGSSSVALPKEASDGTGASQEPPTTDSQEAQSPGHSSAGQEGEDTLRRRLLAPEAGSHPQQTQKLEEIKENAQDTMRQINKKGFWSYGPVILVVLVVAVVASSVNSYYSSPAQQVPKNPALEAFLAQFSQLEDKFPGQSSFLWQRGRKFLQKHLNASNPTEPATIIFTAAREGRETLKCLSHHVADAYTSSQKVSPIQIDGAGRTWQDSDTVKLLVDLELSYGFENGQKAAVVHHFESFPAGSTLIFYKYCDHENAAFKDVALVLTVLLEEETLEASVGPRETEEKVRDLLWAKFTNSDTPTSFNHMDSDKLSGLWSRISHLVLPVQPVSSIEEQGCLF

[16] = E. coli growth modulation, two-sided OD650, primary screen, E. coli filamentation project, strain DRC41, 24 h (AID 1093); details: OD650, 24 h, higher = more signal, called active from +8 up or from −8 down;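 note: MC1000 strain lacking acrAB efflux and sulA so SOS filamentation is blocked; test concentration not given here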
[17] = small-molecule microarray binders of probe aLefty2, primary screen, biochemical, biotinylated probe, 635/667 nm fluorescence (AID 1094); details: higher = more signal;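 note: score merges spot fluorescence near 667 nm with spot signal-to-noise ratio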
[18] = tested on: Noggin (protein binding on small-molecule microarray); test: Noggin binders on small-molecule microarray, primary screen, biochemical, 635/667 nm fluorescence (AID 1095); details: 635 nm fluorescence, higher = more signal;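 note: score merges 667 nm feature fluorescence with signal to noise over triplicate slides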
[19] = biological target: Neurogenic locus notch homolog protein 3 (Homo sapiens) (UniProt Q9UM47); test: NOTCH3 binders on small-molecule microarray, primary screen, biochemical, 635/667 nm fluorescence (AID 1096); details: NOTCH3 binding, 635 nm fluorescence, higher = more signal
Neurogenic locus notch homolog protein 3 (Homo sapiens), sequence (Q9UM47 whole entry, looked up): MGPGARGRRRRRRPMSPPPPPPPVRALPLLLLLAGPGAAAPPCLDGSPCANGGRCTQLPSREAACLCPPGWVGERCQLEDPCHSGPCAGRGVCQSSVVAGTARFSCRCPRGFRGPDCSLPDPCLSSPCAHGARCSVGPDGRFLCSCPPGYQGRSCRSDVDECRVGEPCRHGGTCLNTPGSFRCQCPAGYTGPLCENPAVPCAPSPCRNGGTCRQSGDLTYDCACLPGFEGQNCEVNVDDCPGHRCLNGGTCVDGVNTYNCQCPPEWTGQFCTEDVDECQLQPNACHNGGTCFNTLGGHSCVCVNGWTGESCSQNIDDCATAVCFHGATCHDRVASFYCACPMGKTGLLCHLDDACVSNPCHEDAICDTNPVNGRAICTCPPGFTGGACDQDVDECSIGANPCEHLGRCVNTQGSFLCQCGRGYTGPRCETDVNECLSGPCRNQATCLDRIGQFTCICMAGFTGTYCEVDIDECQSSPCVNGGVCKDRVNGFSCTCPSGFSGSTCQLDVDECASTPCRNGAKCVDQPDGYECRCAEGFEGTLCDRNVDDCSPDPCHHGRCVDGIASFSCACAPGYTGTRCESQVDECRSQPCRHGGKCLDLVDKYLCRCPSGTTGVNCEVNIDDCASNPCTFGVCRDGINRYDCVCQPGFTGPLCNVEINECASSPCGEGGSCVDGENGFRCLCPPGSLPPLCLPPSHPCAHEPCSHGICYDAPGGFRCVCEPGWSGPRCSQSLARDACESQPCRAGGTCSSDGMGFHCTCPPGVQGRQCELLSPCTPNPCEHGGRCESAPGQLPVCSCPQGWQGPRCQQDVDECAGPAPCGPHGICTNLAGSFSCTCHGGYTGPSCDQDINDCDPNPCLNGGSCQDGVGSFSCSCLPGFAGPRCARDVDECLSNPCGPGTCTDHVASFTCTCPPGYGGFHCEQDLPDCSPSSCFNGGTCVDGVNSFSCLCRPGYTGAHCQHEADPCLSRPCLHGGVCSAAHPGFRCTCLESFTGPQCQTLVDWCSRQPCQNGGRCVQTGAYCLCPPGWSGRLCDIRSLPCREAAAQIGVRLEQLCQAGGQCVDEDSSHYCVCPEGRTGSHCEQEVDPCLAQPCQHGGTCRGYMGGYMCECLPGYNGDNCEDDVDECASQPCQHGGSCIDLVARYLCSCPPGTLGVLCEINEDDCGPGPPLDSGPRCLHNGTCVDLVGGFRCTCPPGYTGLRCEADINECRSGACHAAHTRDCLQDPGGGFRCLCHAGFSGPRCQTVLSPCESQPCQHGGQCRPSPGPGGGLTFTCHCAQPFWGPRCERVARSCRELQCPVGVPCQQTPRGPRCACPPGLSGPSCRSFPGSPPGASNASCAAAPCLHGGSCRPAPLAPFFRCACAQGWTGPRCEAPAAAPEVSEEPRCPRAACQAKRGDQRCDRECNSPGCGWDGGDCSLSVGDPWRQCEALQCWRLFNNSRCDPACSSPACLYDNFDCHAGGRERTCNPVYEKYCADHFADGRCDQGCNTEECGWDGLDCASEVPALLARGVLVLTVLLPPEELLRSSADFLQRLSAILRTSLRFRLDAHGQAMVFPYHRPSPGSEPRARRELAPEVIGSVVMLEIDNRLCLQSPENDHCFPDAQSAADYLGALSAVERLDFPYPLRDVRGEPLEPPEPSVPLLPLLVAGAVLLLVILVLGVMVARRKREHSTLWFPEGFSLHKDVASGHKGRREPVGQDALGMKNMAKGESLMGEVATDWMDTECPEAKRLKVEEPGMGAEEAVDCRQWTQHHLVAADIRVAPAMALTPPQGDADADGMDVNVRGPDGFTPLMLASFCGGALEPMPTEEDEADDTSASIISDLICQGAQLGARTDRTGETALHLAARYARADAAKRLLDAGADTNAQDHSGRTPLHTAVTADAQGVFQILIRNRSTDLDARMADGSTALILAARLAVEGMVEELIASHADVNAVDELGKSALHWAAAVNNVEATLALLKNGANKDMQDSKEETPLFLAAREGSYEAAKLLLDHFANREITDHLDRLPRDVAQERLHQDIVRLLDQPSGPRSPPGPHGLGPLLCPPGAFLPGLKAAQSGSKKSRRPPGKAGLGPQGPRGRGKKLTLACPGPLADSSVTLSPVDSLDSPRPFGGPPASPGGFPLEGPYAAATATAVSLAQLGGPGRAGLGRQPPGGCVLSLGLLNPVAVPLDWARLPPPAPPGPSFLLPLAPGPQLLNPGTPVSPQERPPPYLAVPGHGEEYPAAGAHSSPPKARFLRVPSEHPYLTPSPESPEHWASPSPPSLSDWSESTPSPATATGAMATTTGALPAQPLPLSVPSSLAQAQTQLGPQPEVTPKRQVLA

[20] = small-molecule microarray binders of probe aEGFR, primary screen, biochemical, biotinylated probe, 635/667 nm fluorescence (AID 1097); details: higher = more signal;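 note: probe is a biotinylated anti-EGFR antibody binding compounds printed on slides; score combines fluorescence near 667 nm and signal to noise of each spot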

Structure (SMILES) | composite z-score [1] | composite z-score [2] | composite z-score [3] | composite z-score [4] | composite z-score [5] | composite z-score [6] | composite z-score [7] | z-score [8] | composite z-score [9] | composite z-score [10] | composite z-score [11] | z-score [12] | z-score [13] | z-score [14] | composite z-score [15] | z-score [16] | composite z-score [17] | composite z-score [18] | composite z-score [19] | composite z-score [20]
CO[C@H]1O[C@H](CO)[C@@H](OC(=O)Nc2ccc3c(c2)OCO3)[C@@H]2OC(=O)[C@@H](Cc3ccccc3)C/C=C/C[C@H](Cc3ccccc3)C(=O)O[C@@H]12 | -0.276 | -0.0172 | 0.0631 | 0.984 | 1.12 | 0.995 | 0.976 | -0.277 (inactive) | 0.508 | 0.0373 | 1.48 | 1.17 (inactive) | 0.78 (inactive) | 2.27 (inactive) | 1.29 | 0.156 (inactive) | -0.0562 | 0.566 | 0.887 | 0.0528
C=CCNC(=O)[C@H]1[C@@H]2C(=O)O[C@@H](c3ccccc3)[C@@H](c3ccccc3)N2[C@@H](c2ccccc2OCCO)[C@]12C(=O)N(C(=O)OCCOC)c1ccccc12 | 0.041 | 0.3 | -0.0226 | 0.832 | 0.716 | 1.54 | 1.13 | -2.27 (inactive) | 0.186 | 0.0623 | 1.51 | 1.5 (inactive) | 2.05 (inactive) | 5.15 (inactive) | 2.78 | -0.513 (inactive) | -0.196 | 0.786 | 1.12 | -0.0828
COc1ccc(CCNC(=O)[C@@H]2c3ccccc3C(=O)N(CC34CC5CC(CC(C5)C3)C4)[C@H]2c2ccc(CO)cc2)cc1 | -0.227 | 0.0668 | 0.257 | 0.239 | 0.703 | 1.09 | 1.24 | -1.89 (inactive) | -0.0095 | 0.0972 | 1.12 | -0.543 (inactive) | -0.817 (inactive) | -0.13 (inactive) | 2.45 | 0.573 (inactive) | -0.297 | 1.92 | 1.06 | -0.0828
CN1C(=O)C2C(C1=O)C1C=C(c3ccc(CO)cc3)C2C(c2cccs2)N1C (stereo not given) | 0.085 | 0.429 | -0.0578 | 0.0934 | -0.0125 | 0.885 | 1.04 | 1.63 (inactive) | -0.075 | -0.137 | -0.27 | -0.208 (inactive) | -2.24 (inactive) | 1.33 (inactive) | 0.989 | 1.24 (inactive) | -0.072 | -0.518 | -0.133 | 0.637
O=C1C2C=CC(C(O)c3cccc(O)c3)N(Nc3ccccc3F)C2C(=O)N1c1ccccc1 (stereo not given) | 0.0355 | 0.74 | -0.0005 | -0.0284 | 0.0745 | 0.445 | 0.218 | 2.18 (inactive) | 0.725 | -0.437 | 0.788 | -25 (active) | -8.06 (active) | -1.5 (inactive) | 1.88 | 1.94 (inactive) | -0.192 | -0.171 | 0.552 | -0.13
C#CCN([C@H](/C=C/C1CC1)[C@@H](O)Cc1ccccc1)[C@@H](Cc1ccccc1)C(=O)OC | 0.262 | -0.134 | -0.121 | -0.363 | -0.807 | -0.458 | -0.706 | -1.67 (inactive) | -0.0804 | -0.123 | 0.447 | -0.345 (inactive) | -0.825 (inactive) | 0.316 (inactive) | 0.126 | 0.598 (inactive) | -0.128 | 0.237 | 0.606 | -0.198
C=CC(CO)NC(=O)OCC1c2ccccc2-c2ccccc21 (stereo not given) | -0.165 | 0.96 | -0.178 | 0.282 | 0.342 | 0.147 | 0.256 | -0.113 (inactive) | 0.0613 | -0.217 | -0.341 | -1.2 (inactive) | -0.0715 (inactive) | -0.29 (inactive) | -0.652 | -0.77 (inactive) | -0.145 | 0.497 | 0.493 | -0.0192
NCCCC[C@@H]1NC(=O)[C@H]2C[C@@H](C(=O)NCc3ccc(F)cc3)[C@@H](c3cccc(OCCO)c3)N2C1=O | -0.261 | 0.357 | -0.0262 | 0.527 | 0.772 | 1.09 | 1.33 | -0.0673 (inactive) | 0.182 | -0.0994 | 1.56 | 1.74 (inactive) | -0.0785 (inactive) | 0.482 (inactive) | 2.69 | -0.765 (inactive) | -0.0258 | 1.81 | 1.05 | 0.0176
C=CC[C@@]1(C(=O)N(C)C)N=C(c2ccc(OCCCO)cc2)O[C@@H]1c1ccccc1 | 0.733 | 1.13 | 0.0917 | 0.794 | 0.515 | 2.08 | 1.38 | -0.004 (inactive) | 0.598 | 0.109 | 0.52 | -0.69 (inactive) | -2.28 (inactive) | -2.31 (inactive) | 3.5 | -0.343 (inactive) | 0.363 | -0.474 | -0.0401 | 0.464
CN(C)CCCC[C@@H]1NC(=O)[C@@H]2C[C@H](C(=O)NCc3ccc(F)cc3)[C@H](c3ccc(O)cc3)N2C1=O | 0.274 | 0.295 | -0.103 | 0.203 | -0.446 | 0.625 | 1.49 | 0.254 (inactive) | -0.512 | -0.191 | 1.34 | 0.582 (inactive) | -1.4 (inactive) | 0.0709 (inactive) | 2.72 | -0.585 (inactive) | 0.164 | 1.9 | 0.968 | 0.364
